The target in assay [1] is T1, Ephrin type-B receptor 2 (Homo sapiens) (UniProt P29323).
T1 sequence (whole entry): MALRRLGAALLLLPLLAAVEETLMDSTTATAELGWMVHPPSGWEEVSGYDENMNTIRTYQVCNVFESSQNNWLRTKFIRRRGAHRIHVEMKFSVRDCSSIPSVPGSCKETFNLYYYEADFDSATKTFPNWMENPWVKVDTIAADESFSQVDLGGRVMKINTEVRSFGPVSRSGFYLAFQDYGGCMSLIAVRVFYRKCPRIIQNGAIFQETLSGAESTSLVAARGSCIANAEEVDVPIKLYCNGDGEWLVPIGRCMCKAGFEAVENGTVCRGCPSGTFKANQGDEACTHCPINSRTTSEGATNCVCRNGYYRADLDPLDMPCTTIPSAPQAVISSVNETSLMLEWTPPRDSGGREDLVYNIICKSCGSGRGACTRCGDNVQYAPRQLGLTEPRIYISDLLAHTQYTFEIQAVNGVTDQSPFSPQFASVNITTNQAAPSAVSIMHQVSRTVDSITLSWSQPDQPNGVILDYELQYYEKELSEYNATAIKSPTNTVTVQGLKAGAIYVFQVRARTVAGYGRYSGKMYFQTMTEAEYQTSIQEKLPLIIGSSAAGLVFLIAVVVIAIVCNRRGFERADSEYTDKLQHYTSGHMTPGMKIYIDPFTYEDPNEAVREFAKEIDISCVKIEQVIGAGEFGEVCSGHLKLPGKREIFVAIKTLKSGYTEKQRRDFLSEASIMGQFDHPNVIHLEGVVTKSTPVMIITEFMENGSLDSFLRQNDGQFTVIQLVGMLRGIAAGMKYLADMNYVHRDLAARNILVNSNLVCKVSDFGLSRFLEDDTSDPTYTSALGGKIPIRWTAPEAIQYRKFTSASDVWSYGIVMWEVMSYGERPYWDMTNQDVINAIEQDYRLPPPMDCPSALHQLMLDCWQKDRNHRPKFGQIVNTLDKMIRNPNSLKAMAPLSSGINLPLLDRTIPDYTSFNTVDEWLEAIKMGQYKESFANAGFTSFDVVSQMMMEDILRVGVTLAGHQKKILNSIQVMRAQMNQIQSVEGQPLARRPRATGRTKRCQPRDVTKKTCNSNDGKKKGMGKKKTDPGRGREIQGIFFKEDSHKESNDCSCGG
As to conditions: at 1 µM.

Assay [2] deals with T2, Ephrin type-B receptor 3 (Homo sapiens) (UniProt P54753).
T2 sequence (whole entry): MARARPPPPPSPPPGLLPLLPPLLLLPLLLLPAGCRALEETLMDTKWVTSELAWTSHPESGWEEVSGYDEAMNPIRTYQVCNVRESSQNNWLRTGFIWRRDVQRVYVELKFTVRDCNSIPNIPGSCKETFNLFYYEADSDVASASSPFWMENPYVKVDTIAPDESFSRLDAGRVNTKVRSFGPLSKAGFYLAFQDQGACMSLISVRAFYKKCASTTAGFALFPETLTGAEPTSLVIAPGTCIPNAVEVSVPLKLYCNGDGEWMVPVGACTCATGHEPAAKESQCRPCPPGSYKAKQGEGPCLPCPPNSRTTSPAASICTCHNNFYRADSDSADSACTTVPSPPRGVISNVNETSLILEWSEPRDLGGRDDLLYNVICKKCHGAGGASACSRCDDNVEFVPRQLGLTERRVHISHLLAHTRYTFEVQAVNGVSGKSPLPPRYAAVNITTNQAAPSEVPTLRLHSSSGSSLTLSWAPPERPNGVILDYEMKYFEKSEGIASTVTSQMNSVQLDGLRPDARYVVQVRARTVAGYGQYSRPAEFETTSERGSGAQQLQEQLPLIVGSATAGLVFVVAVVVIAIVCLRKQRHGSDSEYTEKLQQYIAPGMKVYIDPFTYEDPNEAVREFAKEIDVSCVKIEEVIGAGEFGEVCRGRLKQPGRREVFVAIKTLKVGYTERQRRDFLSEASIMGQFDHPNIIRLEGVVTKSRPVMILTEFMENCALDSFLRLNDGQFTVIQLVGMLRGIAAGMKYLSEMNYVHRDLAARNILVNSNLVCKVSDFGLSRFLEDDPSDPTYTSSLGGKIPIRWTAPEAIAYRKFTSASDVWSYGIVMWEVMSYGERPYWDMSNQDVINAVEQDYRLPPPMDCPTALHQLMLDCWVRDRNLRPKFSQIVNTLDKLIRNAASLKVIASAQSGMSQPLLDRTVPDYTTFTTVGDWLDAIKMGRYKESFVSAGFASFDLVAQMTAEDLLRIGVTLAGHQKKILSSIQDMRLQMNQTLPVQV
As to conditions: at 0.1 µM.

Assay [3] deals with T2, Ephrin type-B receptor 3 (Homo sapiens). As to conditions: at 1 µM.
In assay [4] the target is T3, Ephrin type-B receptor 4 (Homo sapiens) (UniProt P54760).
T3 sequence (whole entry): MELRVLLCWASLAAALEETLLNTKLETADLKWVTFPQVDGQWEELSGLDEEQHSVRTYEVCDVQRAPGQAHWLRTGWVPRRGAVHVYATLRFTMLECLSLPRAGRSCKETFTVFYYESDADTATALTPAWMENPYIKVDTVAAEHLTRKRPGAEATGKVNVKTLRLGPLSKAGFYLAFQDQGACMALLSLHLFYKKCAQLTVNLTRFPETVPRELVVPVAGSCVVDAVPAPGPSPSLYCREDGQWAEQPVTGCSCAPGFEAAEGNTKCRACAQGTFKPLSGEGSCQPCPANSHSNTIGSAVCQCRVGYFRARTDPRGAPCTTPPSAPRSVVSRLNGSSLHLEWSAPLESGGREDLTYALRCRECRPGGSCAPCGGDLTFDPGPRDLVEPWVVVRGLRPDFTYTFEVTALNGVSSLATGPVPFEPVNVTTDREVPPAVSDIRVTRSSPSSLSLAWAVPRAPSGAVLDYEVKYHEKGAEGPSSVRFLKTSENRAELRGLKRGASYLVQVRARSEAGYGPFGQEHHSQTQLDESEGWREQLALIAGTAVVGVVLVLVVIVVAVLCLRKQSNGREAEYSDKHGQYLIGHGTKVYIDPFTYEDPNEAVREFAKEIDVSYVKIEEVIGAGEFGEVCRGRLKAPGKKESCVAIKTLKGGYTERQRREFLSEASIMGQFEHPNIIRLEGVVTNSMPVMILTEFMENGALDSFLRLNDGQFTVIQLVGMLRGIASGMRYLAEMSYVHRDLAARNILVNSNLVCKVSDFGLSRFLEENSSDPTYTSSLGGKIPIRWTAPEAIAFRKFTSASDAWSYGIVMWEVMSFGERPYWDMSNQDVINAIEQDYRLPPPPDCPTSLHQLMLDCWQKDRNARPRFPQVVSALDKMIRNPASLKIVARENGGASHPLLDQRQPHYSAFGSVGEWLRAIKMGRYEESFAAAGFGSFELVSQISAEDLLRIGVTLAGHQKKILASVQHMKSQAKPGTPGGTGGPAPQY
As to conditions: at 0.1 µM.

Assay [5] deals with T3, Ephrin type-B receptor 4 (Homo sapiens). As to conditions: at 1 µM.
For assay [6], the target named is Receptor tyrosine-protein kinase erbB-2 (Homo sapiens) (UniProt P04626). As to conditions: at 0.1 µM.
Sequence of Receptor tyrosine-protein kinase erbB-2 (Homo sapiens) (P04626 whole entry): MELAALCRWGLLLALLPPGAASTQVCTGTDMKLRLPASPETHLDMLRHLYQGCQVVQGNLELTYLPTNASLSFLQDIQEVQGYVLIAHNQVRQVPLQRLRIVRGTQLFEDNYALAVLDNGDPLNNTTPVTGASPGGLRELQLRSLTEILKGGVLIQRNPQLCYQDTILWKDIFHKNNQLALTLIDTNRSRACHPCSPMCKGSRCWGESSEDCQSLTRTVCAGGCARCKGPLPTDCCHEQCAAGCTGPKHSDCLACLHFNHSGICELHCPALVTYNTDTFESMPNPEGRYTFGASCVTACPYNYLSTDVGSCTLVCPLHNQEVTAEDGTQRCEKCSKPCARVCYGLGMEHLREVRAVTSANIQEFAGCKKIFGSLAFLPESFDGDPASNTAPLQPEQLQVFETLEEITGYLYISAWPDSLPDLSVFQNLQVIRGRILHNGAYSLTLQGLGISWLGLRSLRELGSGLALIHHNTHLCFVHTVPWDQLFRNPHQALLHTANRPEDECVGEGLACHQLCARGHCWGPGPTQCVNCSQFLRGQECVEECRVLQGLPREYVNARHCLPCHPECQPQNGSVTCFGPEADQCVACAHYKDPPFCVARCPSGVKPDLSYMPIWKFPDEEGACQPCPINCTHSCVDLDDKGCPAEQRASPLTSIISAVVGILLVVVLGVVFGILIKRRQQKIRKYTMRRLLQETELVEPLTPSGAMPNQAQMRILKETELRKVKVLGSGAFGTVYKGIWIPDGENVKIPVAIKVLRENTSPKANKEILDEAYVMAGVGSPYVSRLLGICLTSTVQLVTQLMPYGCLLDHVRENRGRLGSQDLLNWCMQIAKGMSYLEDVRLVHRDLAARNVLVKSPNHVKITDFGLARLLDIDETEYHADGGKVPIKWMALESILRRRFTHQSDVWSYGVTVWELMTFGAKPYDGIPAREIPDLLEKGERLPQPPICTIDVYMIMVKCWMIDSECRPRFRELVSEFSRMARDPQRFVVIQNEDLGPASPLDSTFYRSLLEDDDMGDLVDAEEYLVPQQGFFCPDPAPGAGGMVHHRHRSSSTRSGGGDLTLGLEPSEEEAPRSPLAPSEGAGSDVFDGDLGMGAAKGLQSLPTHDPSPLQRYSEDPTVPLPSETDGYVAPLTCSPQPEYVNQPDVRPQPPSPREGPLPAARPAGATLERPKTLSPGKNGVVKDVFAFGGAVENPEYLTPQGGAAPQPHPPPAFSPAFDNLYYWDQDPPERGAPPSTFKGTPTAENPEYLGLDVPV
Assay [7] has the same target. As to conditions: at 1 µM.
Assay [8] deals with Receptor tyrosine-protein kinase erbB-4 (Homo sapiens) (UniProt Q15303). As to conditions: at 0.1 µM.
Sequence of Receptor tyrosine-protein kinase erbB-4 (Homo sapiens) (Q15303 whole entry): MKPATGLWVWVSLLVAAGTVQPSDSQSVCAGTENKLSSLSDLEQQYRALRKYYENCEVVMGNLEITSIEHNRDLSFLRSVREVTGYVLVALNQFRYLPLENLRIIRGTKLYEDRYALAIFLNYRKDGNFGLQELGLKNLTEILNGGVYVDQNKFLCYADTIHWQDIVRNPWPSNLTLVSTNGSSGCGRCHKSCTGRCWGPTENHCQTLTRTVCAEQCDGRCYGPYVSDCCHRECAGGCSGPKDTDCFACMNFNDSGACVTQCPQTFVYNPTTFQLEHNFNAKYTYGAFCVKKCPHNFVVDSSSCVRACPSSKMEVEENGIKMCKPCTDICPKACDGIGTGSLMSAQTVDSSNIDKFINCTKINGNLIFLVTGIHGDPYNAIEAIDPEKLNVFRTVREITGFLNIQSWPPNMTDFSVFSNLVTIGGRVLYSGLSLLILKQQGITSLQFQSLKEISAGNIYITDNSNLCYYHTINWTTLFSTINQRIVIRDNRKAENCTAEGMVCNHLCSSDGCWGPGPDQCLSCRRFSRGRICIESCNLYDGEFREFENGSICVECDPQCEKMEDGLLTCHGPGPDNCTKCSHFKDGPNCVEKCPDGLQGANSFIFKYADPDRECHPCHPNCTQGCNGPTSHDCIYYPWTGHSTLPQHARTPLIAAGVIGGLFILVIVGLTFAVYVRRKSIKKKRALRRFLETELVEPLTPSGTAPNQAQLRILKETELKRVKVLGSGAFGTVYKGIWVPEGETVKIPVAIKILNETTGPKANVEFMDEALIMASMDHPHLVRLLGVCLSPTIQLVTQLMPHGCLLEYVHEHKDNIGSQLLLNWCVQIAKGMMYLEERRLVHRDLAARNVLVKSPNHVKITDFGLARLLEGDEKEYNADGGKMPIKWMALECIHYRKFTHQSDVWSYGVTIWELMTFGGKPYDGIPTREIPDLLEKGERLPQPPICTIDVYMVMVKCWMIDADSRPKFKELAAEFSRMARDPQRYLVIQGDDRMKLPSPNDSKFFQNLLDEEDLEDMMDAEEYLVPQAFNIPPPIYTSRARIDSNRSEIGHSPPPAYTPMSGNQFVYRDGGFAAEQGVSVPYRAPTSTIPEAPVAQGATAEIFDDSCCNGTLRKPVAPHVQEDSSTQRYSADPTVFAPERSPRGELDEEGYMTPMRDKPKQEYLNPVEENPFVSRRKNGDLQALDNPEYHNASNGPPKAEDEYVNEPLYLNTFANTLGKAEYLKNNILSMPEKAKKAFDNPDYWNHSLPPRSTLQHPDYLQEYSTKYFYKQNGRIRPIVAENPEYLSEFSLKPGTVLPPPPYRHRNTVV
For assay [9] the target is unchanged. As to conditions: at 1 µM.
Assay [10] deals with Tyrosine-protein kinase Fer (Homo sapiens) (UniProt P16591). As to conditions: at 0.1 µM.
Sequence of Tyrosine-protein kinase Fer (Homo sapiens) (P16591 whole entry, looked up): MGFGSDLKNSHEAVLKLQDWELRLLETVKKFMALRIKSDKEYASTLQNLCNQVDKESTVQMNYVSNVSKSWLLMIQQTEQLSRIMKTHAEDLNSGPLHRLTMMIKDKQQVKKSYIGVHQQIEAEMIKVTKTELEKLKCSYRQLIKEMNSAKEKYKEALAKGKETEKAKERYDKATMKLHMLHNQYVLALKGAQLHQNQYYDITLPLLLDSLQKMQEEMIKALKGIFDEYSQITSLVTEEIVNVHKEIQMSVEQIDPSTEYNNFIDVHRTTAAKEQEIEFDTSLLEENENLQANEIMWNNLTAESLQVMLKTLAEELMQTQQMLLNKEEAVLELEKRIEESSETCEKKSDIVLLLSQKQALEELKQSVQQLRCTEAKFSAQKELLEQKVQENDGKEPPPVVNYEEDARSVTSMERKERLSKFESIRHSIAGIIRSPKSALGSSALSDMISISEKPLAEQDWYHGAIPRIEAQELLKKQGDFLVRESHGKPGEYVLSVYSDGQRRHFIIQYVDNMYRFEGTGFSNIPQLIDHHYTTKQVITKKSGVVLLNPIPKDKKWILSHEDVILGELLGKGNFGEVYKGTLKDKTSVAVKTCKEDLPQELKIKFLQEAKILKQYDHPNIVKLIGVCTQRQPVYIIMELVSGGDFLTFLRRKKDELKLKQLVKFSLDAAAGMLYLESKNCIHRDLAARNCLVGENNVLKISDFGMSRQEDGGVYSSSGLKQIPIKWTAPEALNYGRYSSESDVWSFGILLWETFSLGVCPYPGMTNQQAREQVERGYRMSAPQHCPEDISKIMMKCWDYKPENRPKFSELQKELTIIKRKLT
Assay [11] shares this target. As to conditions: at 1 µM.
In assay [12] the target is Tyrosine-protein kinase Fes/Fps (Homo sapiens) (UniProt P07332). As to conditions: at 0.1 µM.
Sequence of Tyrosine-protein kinase Fes/Fps (Homo sapiens) (P07332 whole entry): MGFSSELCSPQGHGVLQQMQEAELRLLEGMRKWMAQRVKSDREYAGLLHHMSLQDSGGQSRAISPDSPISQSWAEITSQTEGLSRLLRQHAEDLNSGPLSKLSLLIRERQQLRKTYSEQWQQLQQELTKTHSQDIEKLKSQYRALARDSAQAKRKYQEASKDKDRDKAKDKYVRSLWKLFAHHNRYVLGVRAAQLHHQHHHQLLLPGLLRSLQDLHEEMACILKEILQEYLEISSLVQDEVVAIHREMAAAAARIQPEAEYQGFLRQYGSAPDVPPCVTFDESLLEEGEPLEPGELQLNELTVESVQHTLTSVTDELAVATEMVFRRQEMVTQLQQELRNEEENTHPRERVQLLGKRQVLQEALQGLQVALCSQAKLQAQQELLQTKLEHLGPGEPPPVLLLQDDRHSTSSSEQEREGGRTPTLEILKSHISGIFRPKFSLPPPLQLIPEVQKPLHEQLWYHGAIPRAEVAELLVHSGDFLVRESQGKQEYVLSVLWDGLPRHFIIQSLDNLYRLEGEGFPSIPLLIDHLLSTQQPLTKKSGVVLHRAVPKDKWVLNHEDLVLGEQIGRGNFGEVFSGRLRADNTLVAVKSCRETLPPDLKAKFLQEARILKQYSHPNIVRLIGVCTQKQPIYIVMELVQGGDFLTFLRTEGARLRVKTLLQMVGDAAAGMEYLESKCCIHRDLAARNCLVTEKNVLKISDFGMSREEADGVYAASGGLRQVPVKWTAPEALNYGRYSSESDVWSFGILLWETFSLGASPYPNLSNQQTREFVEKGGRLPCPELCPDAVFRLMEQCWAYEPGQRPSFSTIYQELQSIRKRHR
Assay [13] has the same target. As to conditions: at 1 µM.
In assay [14] the target is Fibroblast growth factor receptor 1 (Homo sapiens) (UniProt P11362). As to conditions: at 0.1 µM.
For assay [15] the target is unchanged. As to conditions: at 1 µM.
Assay [16] has as its target Fibroblast growth factor receptor 2 (Homo sapiens) (UniProt P21802). As to conditions: at 0.1 µM.
Assay [17] has the same target. As to conditions: at 1 µM.
The target of assay [18] is Fibroblast growth factor receptor 3 (Homo sapiens) (UniProt P22607). As to conditions: at 0.1 µM.
Sequence of Fibroblast growth factor receptor 3 (Homo sapiens) (P22607 23-806 limits assumed): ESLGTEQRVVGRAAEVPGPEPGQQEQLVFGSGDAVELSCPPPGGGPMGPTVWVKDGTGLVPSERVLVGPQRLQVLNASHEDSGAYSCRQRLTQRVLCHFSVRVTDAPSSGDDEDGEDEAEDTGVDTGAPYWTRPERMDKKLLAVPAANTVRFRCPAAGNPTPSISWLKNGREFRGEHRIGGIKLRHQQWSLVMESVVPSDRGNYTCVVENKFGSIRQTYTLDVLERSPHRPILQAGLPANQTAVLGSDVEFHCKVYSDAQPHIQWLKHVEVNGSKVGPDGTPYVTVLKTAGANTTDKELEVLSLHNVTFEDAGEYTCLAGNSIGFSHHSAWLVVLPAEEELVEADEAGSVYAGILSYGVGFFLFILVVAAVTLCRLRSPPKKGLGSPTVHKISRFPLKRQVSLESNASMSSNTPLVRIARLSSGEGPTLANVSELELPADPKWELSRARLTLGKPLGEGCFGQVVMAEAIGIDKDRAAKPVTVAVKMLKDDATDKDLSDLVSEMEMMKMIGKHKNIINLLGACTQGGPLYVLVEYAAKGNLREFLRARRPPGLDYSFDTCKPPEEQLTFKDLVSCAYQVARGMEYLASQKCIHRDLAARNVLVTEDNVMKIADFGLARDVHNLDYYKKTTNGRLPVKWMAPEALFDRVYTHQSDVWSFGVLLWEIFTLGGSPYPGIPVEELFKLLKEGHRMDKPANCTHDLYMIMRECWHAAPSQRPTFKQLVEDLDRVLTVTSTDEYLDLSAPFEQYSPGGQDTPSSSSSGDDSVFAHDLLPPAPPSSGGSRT
For assay [19] the target is unchanged. As to conditions: at 1 µM.
Assay [20] addresses Fibroblast growth factor receptor 4 (Homo sapiens) (UniProt P22455). As to conditions: at 0.1 µM.

Structures are written as SMILES.

As to `CCc1cccc(CC)c1/C=C/c1cncc(C(=O)NC)c1`, the inhibition in [1] turned out to be 11.1%; in assay [2], 3.73%; in assay [3] it was 2.63%; in assay [4], 1.12%; in assay [5], 1.84%; in assay [6] it was 0.13%. Moreover, the inhibition in assay [7] was -1.35%; in [8], 12.1%; in assay [9] it was 14.1%; in assay [10] it was 1.86%; in [11], 1.64%; in [12], 2.16%. For the same compound, the inhibition in assay [13] was determined as 2.33%; in assay [14], 5.4%; in assay [15] it was 11.8%; in assay [16] it was 5.9%; in assay [17], 9.23%; in assay [18], 6.74%. The figures for the inhibition in assay [19] and in assay [20] were 9.45% and -1.16%, respectively.

Regarding `COc1cc2ncn(-c3cc(OCCc4ccccc4)c(C(N)=O)s3)c2cc1OC`, the inhibition turned out to be 6.52% in assay [1]; 2.67% in assay [2]; 2.11% in assay [3]; 2.03% in assay [4]; 2.56% in assay [5]; 2.58% in [6]. Also, the inhibition worked out at 2.47% in assay [7]; 13.8% in assay [8]; 13.1% in assay [9]; 4.91% in assay [10]; 1.49% in assay [11]; 1.6% in assay [12]. Also, the inhibition in assay [13] was found to be 1.71%; in [14], 14.8%; in [15] it was 2.62%; in assay [16] it was 1.97%; in assay [17] it was 3.63%; in [18], 2.83%. Also, the inhibition was 2.85% in assay [19] and -0.14% in [20].

Consider `O=C(Nc1n[nH]c2cc(-c3cc(F)ccc3F)ccc12)C1CC1`, for which the inhibition in [1] came out at 8.75%; in [2], 8.17%; in assay [3], 2.98%; in [4], 2.32%; in assay [5], 4.67%; in [6], 3.32%. Moreover, the inhibition in assay [7] was 1.51%; in assay [8], 8.07%; in assay [9], 8.44%; in assay [10], 2.98%; in assay [11], 3.05%; in assay [12] it was 2.89%. In addition, the inhibition in [13] came out at 3.45%; in assay [14], 0.53%; in [15], 1.69%; in assay [16], 1.35%; in [17], 6.04%; in [18], 3.51%. For the same compound, the inhibition in assay [19] was 2.02%; in [20], -1.89%.

Regarding `COc1cccc(/C=N/Nc2ncnc3c2cnn3-c2cccc(OC)c2)c1`, the inhibition in [1] worked out at 5.8%; in assay [2], 1.82%; in [3], 3.68%; in assay [4] it was 0.66%; in assay [5], 1.2%; in assay [6], 0.2%. Moreover, the inhibition in assay [7] was 5.67%; in assay [8], 5.57%; in assay [9] it was 10%; in assay [10] it was -0.09%; in assay [11], 3.78%; in assay [12], 3.43%. Also, the inhibition is 3.25% in assay [13]; 4.2% in assay [14]; 2.4% in assay [15]; 5.34% in assay [16]; 6.12% in [17]; 4.59% in assay [18]. Also, the figures for the inhibition in assay [19] and in assay [20] were 5.11% and 2.44%, respectively.

As to `Fc1ccc(-c2ncn(C3CCNCC3)c2-c2ccnc(Oc3ccc4c(c3)OCO4)n2)cc1`, the inhibition in assay [1] was 16.5%; in assay [2] it was 5.97%; in [3], 3.71%; in [4], 1.53%; in [5], 3.9%; in assay [6], -0.35%. Besides, the inhibition is 12% in assay [7]; 10.6% in [8]; 19.3% in assay [9]; 6.11% in assay [10]; 10.4% in [11]; 4.19% in assay [12]. The inhibition in assay [13] is 3.36%; in [14], 3.51%; in assay [15] it was 11.8%; in [16], 6.16%; in assay [17], 12%; in assay [18], 6.95%. For the same compound, the inhibition in [19] stood at 9.41%.

Regarding `C/C(Nc1ccc(S(N)(=O)=O)cc1)=C1/C(=O)Nc2ccccc21`, the inhibition in assay [1] is -0.51%; in assay [2] it was -3.87%; in [3] it was -3.57%; in assay [4], -2.17%; in assay [5], -2.22%; in [6] it was -3.56%. Also, the inhibition in assay [7] was -3.5%; in assay [8], -5.37%; in assay [9], -8.14%; in [10] it was 0.46%; in assay [11], 10.5%; in assay [12] it was -2.91%. In addition, the inhibition in [13] is -3.39%; in assay [14] it was -4.77%; in assay [15], 6.33%; in assay [16], 0.2%; in [17], 21.1%; in assay [18], 0.94%. For the same compound, the inhibition in assay [19] was found to be 21%; in [20] it was 1.73%.

The term inhibition denotes the drop in the measured response relative to a control, in per cent.

The values are drawn from ChEMBL document CHEMBL1961873, “Compounds: GSK PKIS; Assays: Nanosyn kinase panel” (2012).
